Screening results deposited in PubChem BioAssay by National Center for Advancing Translational Sciences (NCATS).
RORgamma inh: blocks mouse ROR gamma transcriptional activity; hit rate 5.4% among 310,000; AID 2551; P51450; Potency, µM (titrated, usually from 53.6 µM), for the others: at the highest dose activity change, negative = inhibition, hits mostly inhibitors; Drosophila S2 Gal4-RORgamma UAS-luciferase reporter, 20 h; note: potency is the fitted concentration of half-maximal effect; % is set by controls: 0 for no effect and ±100 for the full control effect; nearly all actives have a fitted effect of over 60% in size
Target sequence (P51450 whole entry, looked up, the tested form may be a part): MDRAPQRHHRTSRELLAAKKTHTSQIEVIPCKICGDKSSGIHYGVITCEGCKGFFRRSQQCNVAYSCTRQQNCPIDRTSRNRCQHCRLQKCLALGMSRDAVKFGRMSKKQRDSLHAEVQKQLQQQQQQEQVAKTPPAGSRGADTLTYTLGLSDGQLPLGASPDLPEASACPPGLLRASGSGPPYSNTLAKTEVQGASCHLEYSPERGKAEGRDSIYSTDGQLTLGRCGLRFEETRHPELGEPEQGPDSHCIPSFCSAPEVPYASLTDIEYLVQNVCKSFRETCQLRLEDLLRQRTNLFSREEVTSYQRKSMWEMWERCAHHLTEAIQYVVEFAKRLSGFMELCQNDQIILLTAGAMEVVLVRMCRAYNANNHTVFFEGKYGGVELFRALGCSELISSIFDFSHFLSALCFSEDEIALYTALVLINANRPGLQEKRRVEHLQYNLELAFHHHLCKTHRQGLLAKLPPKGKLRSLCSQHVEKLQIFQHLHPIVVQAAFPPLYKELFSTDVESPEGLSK
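Stably transfected Drosophila Schneider cells are the test system, with ROR gamma fused to Gal4 and luciferase under UAS control; luminescence is read after 20 hr of 700 uM copper sulfate induction at ambient temperature.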
Chronic BCR inh: blocks chronic active B-cell receptor signaling; Potency, µM (highest dose often 46.1 µM), for inactives: top-dose activity change, negative = inhibition, hits mostly inhibitors; hit rate 0.05% among 340,000; ABC-DLBCL IkBa-CBG/CBR reporter, luminescence ratio, 4 h; active = well fitted inhibition curve with a large enough effect in the signal ratio, with a control signal flat, not every such curve was filed as active; inconclusive = small, poorly fitted or top-dose-only effect, or effect the other way, or a change in a side signal; the % refers to the signal ratio;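 note: potency is the fitted concentration of half-maximal effect; plate controls were basal doxycycline-induced cells for no effect and cells given 10 µM MG132 for full effect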
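Compounds up to 46 uM were incubated four hours with TMD8 cells whose green CBG68 luciferase is fused to IkappaBalpha; red CBR luminescence normalised the signal, and concentration-effect curves were fitted to fusion, red and ratio data.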
Giardia killer: Giardia lamblia killing | Giardia lamblia trophozoite viability | activity change, % at 7.66 µM, hits read low | hit rate 0.15% among 340,000; in the data active = activity change below about -80%; inconclusive = between about -30% and that limit;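 note: parasites exposed to compound for two days anaerobically before the ATP read; % is set by controls: 0 for no effect and ±100 for the full control effect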
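Trophozoite viability was measured as ATP-dependent luminescence, read 15-30 min after reagent addition. Before that, parasites at 100 cells/well were exposed to compounds for 48 h, anaerobically, at 37 deg C.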
Gal4-VP16 FLuc: inhibits Gal4-VP16 luciferase reporter, ROR gamma counter-screen; Drosophila S2 Gal4-VP16 UAS-luciferase, luminescence, 20 h; Potency, µM (top dose mostly 53.6 µM), for the others: at the top dose activity, negative = inhibition, actives largely listed as inhibitors; hit rate 3.5% among 310,000;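 note: Gal4-VP16 expression switched on by copper sulfate through the metallothionein promoter; potency is the fitted concentration of half-maximal effect; % is set by controls: 0 for no effect and ±100 for the full control effect; nearly all actives have a fitted effect of over 50% in size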
SW480 rereplic: inducers of DNA re-replication in SW480 colon cancer cells; SW480 DNA re-replication, Hoechst DNA content imaging, 48 h; Potency, µM (top dose mostly 46.1 µM), inactives show at the highest dose re-replication activation, hits mostly activators; AID 624297; hit rate 1.8% among 340,000; note: potency is the fitted concentration of half-maximal effect; % of control where 0% means no effect; nearly all actives have a fitted effect of over 55% in size
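Hoechst fluorescence of nuclei (405 nm excitation, 500-530 nm emission) measured by plate-scanning imager after 48 hr compound exposure at 37 C; re-replication scored as increased number of nuclei with elevated intensity.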
MCF10A rerep: induces DNA re-replication in MCF 10a normal breast cells | MCF 10A DNA re-replication, Hoechst nuclear intensity, 48 h | Potency, µM (titrated, usually from 46.1 µM), for inactives: at the top dose activity, positive = re-replication, usual class: activators | hit rate 2.9% among 350,000; note: potency is the fitted concentration of half-maximal effect; % of control where 0% means no effect; nearly all actives have a fitted effect of over 50% in size
Starred values were filed as active, the others as inactive; u = inconclusive; x = not tested or not shown; ! = not confirmed by another sample; [ ] = dose if it differs, or a comment. This is a sample that favours compounds with a hit; in the whole collection about 8.3% have one here. Unless noted, calls come from the whole dose curve; as a rule, active = well fitted curve in the direction sought with a large enough effect; inconclusive = small, poorly fitted or top-dose-only effect, or another doubt; inactive = no such curve, though single readings can be large; an effect the other way counts as inactive or inconclusive.

SMILES | RORgamma inh | Chronic BCR inh | Giardia killer | Gal4-VP16 FLuc | SW480 rereplic | MCF10A rerep
CC(=O)N1CCN(c2ccc(OCC3CO[C@@](Cn4ccnc4)(c4ccc(Cl)cc4Cl)O3)cc2)CC1 (stereo not given in full) | 2% | x | x | u | x | x
CC1=CC2/C=C(\C)CCC(O)C(O)/C=C/C(=O)C23C(=O)NC(CC(C)C)C3C1C (stereo not given) | 5µM* | u | -28 | 7.1µM* | 18µM* | u
CC(C)CCOP(=O)(c1ccc(N(C)C)cc1)C(O)c1c(Cl)cccc1Cl (stereo not given) | 32% | -3% | 0 | 1% | -8% | u
CC(=O)C1C(N2CC2)CC2C3CC=C4CC(O)CCC4(C)C3CCC21C (stereo not given) | x | x | 5 | x | 23µM* | 4.6µM*
CC(=O)O[C@@]12CO[C@@H]1C[C@H](O)[C@@]1(C)C(=O)[C@H](O)C3=C(C)[C@@H](O)C[C@@](O)([C@@H](OC(=O)c4ccccc4)C12)C3(C)C (stereo not given in full) | -9% | -8% | -1 | -11% | u | u
CCN(CC)S(=O)(=O)c1ccc(NN=C(C#N)C#N)cc1 | 2% | 14% | -1 | u | 16% | 10µM*
CO[C@@H](COC(N)=O)C1=C(N2CC2)C(=O)C(C)=C(N2CC2)C1=O | u | x | x | 11µM* | u | 4.7µM*
CCCCn1c(O)c(/C=C2\C=Nc3ccccc32)c(=O)[nH]c1=O | -14% | u | 0 | 24% | 12% | 30%
CCOc1cc2c(cc1OCC)-n1cccc1C(c1ccccc1F)NC2 (stereo not given) | -8% | -19% | -2 | 2% | -4% | u
C[C@]12CC[C@H](O)CC1=CCC1C2CC[C@@]2(C)C1C[C@@H](O)[C@@H]2O (stereo not given in full) | x | 1% | -22 | x | 4% | 0%
CCCCCCC(=O)N/N=C/c1c(O)n(C(C)CC)c(=S)[nH]c1=O (stereo not given) | 10µM* | -11% | -23 | u | u | u
COc1ccc(CN(C)S(=O)(=O)c2nnc(NC(=O)c3ccccc3Br)s2)cc1 | -9% | 7% | -21 | 1% | u | u
CN1C2CCCC1CC(=O)C2 | 11% | x | x | 3% | x | x
CC(C)(C)OC(=O)N1CC(O)CC1C(=O)OCC(=O)c1ccc(-c2ccccc2)cc1 (stereo not given) | 24% | -28% | 12 | -5% | 3% | u
Cn1c(=O)oc2cc(S(=O)(=O)N3CCC(C(=O)NCCc4ccccc4)CC3)ccc21 | 33% | u | 6 | -7% | u | 15%
C[C@@H]1O[C@H](O[C@@H]2C[C@@H](O)[C@]3(CO)[C@H]4[C@H](O)C[C@]5(C)[C@@H](C6=CC(=O)OC6)CC[C@@]5(O)[C@@H]4CC[C@]3(O)C2)[C@@H](O)[C@H](O)[C@H]1O | -1% | x | x | 4% | x | x
C=CCc1c(C)nc(C)nc1N/N=C/c1ccc(N(C)C)cc1 | 4.5µM* | u | 3 | u | 29% | 0%
CCBr | -7% | x | x | -1% | x | x
CCn1nc(/C=C/c2ccccc2)nc2c(=O)n(C)c(=O)nc1-2 | 28% | u | -94* | 2% | u | 11µM*
S=C1CN=C(c2ccccc2)c2cc(Cl)ccc2N1 | 2µM* | -17% | -1 | 6.3µM* | u | -12%
COc1cccc(C(=O)C2CCCN(Cc3ccon3)C2)c1 (stereo not given) | -7% | -1% | 3 | -24% | -3% | -4%
CC1(C)CN=C(Nc2nc3ccccc3s2)S1 | 8.9µM* | -3% | -7 | u | -2% | 1%
COC(=O)[C@H]1[C@@H](c2ccccc2)[C@@]2(c3ccccc3)Oc3ccccc3[C@@]1(O)[C@@H]2O | -13%[10 µM] | x | x | 1%[10 µM] | x | x
CCn1c(O)c(/C=N/NC(=O)c2ccccc2)c(=O)[nH]c1=S | 7.1µM* | u | 2 | u | -7% | -5%
CC(C)[C@@]1(NC(=O)[C@@H]2C[C@H]3c4cccc5[nH]cc(c45)C[C@@H]3N(C)C2)O[C@]2(O)[C@H]3CCCN3C(=O)CN2C1=O | 2%[16.9 µM] | x | x | -1%[17 µM] | x | x
SMILES | RORgamma inh | Chronic BCR inh | Giardia killer | Gal4-VP16 FLuc | SW480 rereplic | MCF10A rerep
N#CC(Cl)(Cl)Cl | 11% | x | x | 1% | x | x
CC(C)=CCCC1(C)C=Cc2c(O)c3c(c(CC=C(C)C)c2O1)OC12C(=CC4CC1C(C)(C)OC2(C/C=C(/C)C(=O)O)C4O)C3=O (stereo not given) | 2.8µM* | x | x | 2.2µM* | x | x
O=c1c2ccccc2[nH]c(=S)n1-c1ccc2c(c1)OCO2 | 2.8µM* | -3% | -16 | 10µM* | -1% | 6%
CCc1ccc2c(c1)Sc1ccccc1CC2N1CCN(C)CC1 (stereo not given) | x | x | 6 | x | 26µM* | u
Cc1cc(=O)oc2cc3c(cc12)CCCN3 | -14% | -2% | 40 | 11% | u | 7.3µM*
O=C(NC1CCCCCC1)c1ccc[nH]c1=S | 0.45µM* | u | 10 | 0.79µM* | -8% | 5%
O=C(Nc1ncc(Cc2ccccc2)s1)C1=NCCN1 | 2µM* | 0% | -25 | u | -2% | -1%
O=C1/C(=C\c2ccccc2)C[C@@]2(O)[C@H]3Cc4ccc(O)c5c4[C@@]2(CCN3CC2CC2)[C@@H]1O5 | 11µM* | x | x | 13µM* | x | x
Cc1cc(-c2n[nH]c(=S)n2CC(C)C)cs1 | 5µM* | 3% | -2 | u | 2% | 5%
COC(=O)[C@]1(C)CC[C@@]2(C)CC[C@@]3(C)C4=CCc5c(cc(O)c(O)c5C)[C@]4(C)CC[C@@]3(C)C2C1 (stereo not given in full) | u | x | x | 16µM* | x | x
S=c1nc(-c2ccccc2)n(-c2ccccc2)[nH]1 | 10µM* | 0% | 1 | u | -1% | 0%
CCCCn1c(=O)c(C(=O)Nc2ccccc2C)c(O)c2ccccc21 | u | -2% | 10 | -24% | 0% | -5%
C=CCCC#N | -8% | x | x | -13% | x | x
C=C1C(O)C2OC3(CCC(/C=C/C(C)C4CC(C)=CC5(OC(CC(C)(O)C(=O)O)CCC5O)O4)O3)CCC2OC1C(O)CC(C)C1OC2(CCCCO2)CCC1C (stereo not given) | 0.004µM* | x | x | 0.011µM* | x | x
CC(=O)c1cn(Cc2ccccc2C#N)c2ccccc12 | u | u | 9 | 3.2µM* | u | u
Oc1cc(Cl)ccc1Cl | 17% | x | x | -7% | x | x
CN(C)C(=O)Oc1ccc(OCc2n(C)c3ccccc3[n+]2C)cc1 | -7% | -3% | 19 | -13% | 16µM* | 5%
CCCCCC1CC(CC(=O)NC(=S)Nc2ccc([N+](=O)[O-])cc2)C(=O)O1 (stereo not given) | 71µM* | 24% | 4 | u | u | u
